Assay outcomes as filed in PubChem BioAssay.
This is a sample that favours compounds with a hit; in the whole collection about 3.3% have one here.
sPLA2-III inh = Blocks human group III sPLA2 activity | QFRET BODIPY PC-A2 liposome hydrolysis, fluorescence | AID 743126 | inhibition, % at 12.2 µM | Q9NZ20 | 370,000 tested, 0.56% active;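 active = inhibition above mean plus 3 SD of compounds lying within the high and low control bounds, cut at about 19% in these data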
Target sequence (Q9NZ20 whole entry, looked up): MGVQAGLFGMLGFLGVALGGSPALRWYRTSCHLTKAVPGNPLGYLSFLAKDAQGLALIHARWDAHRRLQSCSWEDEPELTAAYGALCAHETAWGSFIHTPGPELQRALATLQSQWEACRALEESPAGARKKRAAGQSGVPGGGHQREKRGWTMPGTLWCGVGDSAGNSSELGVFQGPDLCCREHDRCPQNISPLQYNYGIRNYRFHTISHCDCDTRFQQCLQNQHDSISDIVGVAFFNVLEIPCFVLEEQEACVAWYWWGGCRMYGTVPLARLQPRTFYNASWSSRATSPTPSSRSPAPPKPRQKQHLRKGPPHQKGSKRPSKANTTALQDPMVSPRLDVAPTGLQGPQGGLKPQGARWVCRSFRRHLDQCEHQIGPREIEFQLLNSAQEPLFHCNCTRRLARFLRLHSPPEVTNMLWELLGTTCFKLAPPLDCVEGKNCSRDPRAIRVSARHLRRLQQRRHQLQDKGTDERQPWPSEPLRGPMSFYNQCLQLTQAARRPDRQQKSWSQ
NR3A LBD binder = NR3A (human) ligand-binding domain modulation | Tm shift relative to glycine control, % at 25 µM | 340,000 tested, 2.5% active | AID 1259313 | NR3A LBD differential scanning fluorimetry, Tm shift; 0% = protein alone, 100% = glycine-bound protein;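 active = melting temperature shift of at least 10% of the positive control shift, at one fixed dose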
UBC13 polyUb = inhibitors of human UBC13 polyubiquitin chain formation | P61088 | TR-FRET | inhibition, % at 20 µM | 330,000 tested, 0.47% active; in the data active = inhibition above about 45%, passing the limit was not always enough; inconclusive = no clear call, values can overlap the other calls
SUMO HTRF inh = SUMOylation inhibition. P63279. HTRF SUMOylation assay, SAE1/SAE2 + UBC9, in vitro. inhibition, % at 35 µM. 290,000 tested, 0.36% active. AID 2006; in the data active = inhibition above about 50%, passing the limit was not always enough; inconclusive = no clear call, values can overlap the other calls
Target sequence (P63279 whole entry, looked up): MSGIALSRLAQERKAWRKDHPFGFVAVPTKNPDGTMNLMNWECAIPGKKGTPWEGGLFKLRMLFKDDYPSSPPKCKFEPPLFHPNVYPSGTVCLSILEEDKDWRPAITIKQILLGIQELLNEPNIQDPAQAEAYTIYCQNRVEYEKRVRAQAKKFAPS
Large screens that a line does not name were inactive.

O=C(NCc1ccc(F)cc1)c1ccc(S(=O)(=O)Nc2cccc(C(F)(F)F)c2)cc1	NR3A LBD binder 29
O=S(=O)([O-])C(c1ccccc1)[n+]1ccccc1 (configuration not stated)	NR3A LBD binder 21 (no result: SUMO HTRF inh)
COc1cccc(NC(=O)Cc2csc(NC(=O)Nc3ccccc3OC)n2)c1	NR3A LBD binder 29 (no result: SUMO HTRF inh)
Cc1occc1-c1nnc(SCC(=O)NCc2ccc(Cl)cc2)n1-c1ccccc1	none (no result: NR3A LBD binder, UBC13 polyUb, SUMO HTRF inh)
Cc1ccccc1CN1CCCCC(NC(=O)c2ccc3ccccc3c2)C1=O (configuration not stated)	none (no result: NR3A LBD binder, UBC13 polyUb, SUMO HTRF inh)
Oc1ccc(/C=C/c2nc(-c3ccccc3O)n(-c3ccccc3)n2)cc1	NR3A LBD binder 14.1
COCCn1c(=NC(=O)c2ccc(S(=O)(=O)N3CCOCC3)cc2)sc2cc(S(N)(=O)=O)ccc21	none
Nc1n[nH]c(N)c1N=Nc1cccc(C(F)(F)F)c1	NR3A LBD binder 20
CCN(CC)S(=O)(=O)c1ccc(Cl)c(NC(=S)NC(=O)C2CCCC2)c1	none (no result: SUMO HTRF inh)
COc1ccc2c(c1)Sc1ccc(Cl)cc1N2	none (no result: NR3A LBD binder, UBC13 polyUb, SUMO HTRF inh)
CC(=O)NC(=S)Nc1ccc(NC(=S)NC(=O)/C=C/c2ccco2)cc1	none
O=C(c1cccc(Br)c1)N1CCCC1	NR3A LBD binder 13
Nc1c(-c2cccs2)cnc2c(-c3ccc(F)cc3)cnn12	NR3A LBD binder 30
O=C(Nc1ccccn1)c1ccc(Br)c(S(=O)(=O)N2CCCCC2)c1	NR3A LBD binder 13
Brc1ccc(CSc2nnc(-c3ccccn3)n2Cc2ccco2)cc1	none
FC(F)(F)c1cccc(NC(=S)NCC2COc3ccccc3O2)c1 (configuration not stated)	NR3A LBD binder 23
COC(=O)c1cc(C)nc2c1C(=O)C(=O)C=C2N1CCOCC1	SUMO HTRF inh 99
C#CCN1CC(N(C)CCOC(=O)c2ccc(C(C)(C)C)cc2)CS1(=O)=O (configuration not stated)	none (no result: NR3A LBD binder, UBC13 polyUb, SUMO HTRF inh)
O=C(CSc1nc2ccccc2nc1N1CCCCC1)N1CCN(C(c2ccccc2)c2ccc(Cl)cc2)CC1 (configuration not stated)	none (no result: NR3A LBD binder, UBC13 polyUb, SUMO HTRF inh)
Oc1c(C=Nc2ccc(Cl)cn2)sc2ccccc12	NR3A LBD binder 11
CC(C(=O)Nc1ccc2c(c1)OCCO2)c1ccc([N+](=O)[O-])cc1 (configuration not stated)	none
C=CCC[C@@H](Cc1ccc(F)cc1)C(=O)OC[C@H](Cc1c[nH]c2ccccc12)NC(=O)[C@@H](CC=C)CC(=O)N[C@H](CO)Cc1ccccc1	NR3A LBD binder 14.5 (no result: SUMO HTRF inh)
Cc1ccc(S(=O)(=O)Nc2ccc(NC(=O)c3c(F)c(F)c(F)c(F)c3F)cc2)cc1	NR3A LBD binder 15
Cc1ccc(S(=O)(=O)CCC(=O)OCC(=O)NCCc2ccc(F)cc2)cc1	none (no result: SUMO HTRF inh)
CCN(CC)c1ccc(/C=N/NC(=O)c2cc3ccccc3[nH]2)cc1	NR3A LBD binder 13.7
COc1cc2c(cc1NC(=O)c1ccncc1)oc1ccccc12	NR3A LBD binder 22 (no result: sPLA2-III inh)
O=C(Cc1cccc2ccccc12)NC(NC(=S)Nc1ccccc1Cl)C(Cl)(Cl)Cl (configuration not stated)	NR3A LBD binder 19
O=C(Nc1ccc(Cl)cc1)Nc1nnc(-c2ccncc2)s1	NR3A LBD binder 20 (no result: UBC13 polyUb)
Cc1cc(N2CCN(Cc3ccc4c(c3)OCO4)CC2)n2nc(C)nc2n1	none (no result: NR3A LBD binder, UBC13 polyUb, SUMO HTRF inh)
Cc1ccc(N=C2NC(=O)/C(=C\c3ccco3)S2)cc1	none
CCOc1ccc(-c2[nH]ncc2-c2ccc(OC)c(OC)c2)c(O)c1	none
CCOC(=O)c1ccc(Nc2nc(C)cc(C)n2)cc1	none (no result: UBC13 polyUb)
COc1ccccc1-c1cc(C(F)(F)F)n2ncc(S(=O)(=O)c3ccccc3)c2n1	NR3A LBD binder 24
Oc1ccc(N=Nc2nc(-c3ccccc3)c(-c3ccccc3)[nH]2)cc1	none
Cc1ccccc1NCC(=O)N/N=C/c1c[nH]c2ccccc12	NR3A LBD binder 23.9
CC(C)(C)NC(=O)NC(=O)COC(=O)c1ccc2c(c1)S(=O)(=O)N=C1CCCCCN12	none
Cc1ccc2nc(-c3ccc(NC(=O)CSc4nnc(Cc5cccs5)n4C)cc3)sc2c1	none (no result: NR3A LBD binder, UBC13 polyUb, SUMO HTRF inh)
Cc1ccc(OCC(=O)N2CCCCC2)c(Br)c1	NR3A LBD binder 17
O=C(O)c1ccc(N/N=C/c2c[nH]c3ccccc23)cc1	NR3A LBD binder 10.2
CCOc1ccc(-n2c(SCC(=O)Nc3cc(C)c(NC(=O)c4ccccc4)cc3OC)nnc2-c2ccncc2)cc1	none (no result: NR3A LBD binder, UBC13 polyUb, SUMO HTRF inh)
Cc1cc(=O)nc2c3ccccc3n(CC(=O)NC(C)c3ccc4c(c3)OCCO4)n12 (configuration not stated)	NR3A LBD binder 13
O=C(Nc1ccc(Cl)cc1)N[C@@H]1c2c(ccc3ccccc23)OC[C@@H]1CO	NR3A LBD binder 26
C/C(=N/NC(=S)Nc1cccc(C)c1)c1cccc([N+](=O)[O-])c1	none
O=C(Nc1cccc(NC(=O)c2cccs2)c1)c1ccc(Br)o1	NR3A LBD binder 16
CCC(C(=O)OCC(=O)Nc1ccc(F)cc1)c1ccccc1 (configuration not stated)	none (no result: SUMO HTRF inh)
CCCCOc1ccccc1C1NC(=O)NC(C)=C1C(=O)OCCOC (configuration not stated)	none (no result: SUMO HTRF inh)
Nc1c(C(=O)Nc2ccc(Br)cc2)sc2nc(-c3ccco3)ccc12	SUMO HTRF inh 72.3
COc1ccc(-c2cc(-c3nnc4sc(-c5cccs5)nn34)[nH]n2)cc1	none (no result: NR3A LBD binder, UBC13 polyUb, SUMO HTRF inh)
CC(C)(C)c1ccc(-c2noc(-c3ccno3)n2)cc1	NR3A LBD binder 12
CCC/C(=C1/c2ccccc2C(=O)N1c1ccccc1)c1ccc(C=O)o1	none (no result: NR3A LBD binder, UBC13 polyUb, SUMO HTRF inh)
C#CCOCCOCCOCCNc1nc(N2CCN(C(=O)CCCCCCCCCCNC(=O)Cn3cc(C[C@@H](C)O)nn3)CC2)nc(N2CCN(C(=O)CCCCCCCCCCNC(=O)[C@@H]([C@H](C)O)n3cc(C)nn3)CC2)n1	none (no result: sPLA2-III inh, SUMO HTRF inh)
COc1cc2c(cc1Cl)/C(=C\CCN(C)C)c1ccccc1S2	NR3A LBD binder 18
COP(=O)(OC)C(Nc1ccc(C)cc1)c1ccc([N+](=O)[O-])cc1 (configuration not stated)	NR3A LBD binder 15
O=C(Nc1cccc(C(F)(F)F)c1)c1cccc(NS(=O)(=O)c2ccc(Br)c(C(=O)O)c2)c1	none
N#CCC[C@@H]1CC[C@]2(CCCN(Cc3ccc(Cl)cc3)C2)O1	none (no result: NR3A LBD binder, UBC13 polyUb, SUMO HTRF inh)
Nc1cccc(C(=O)OCC(=O)Nc2cccc3c2C(=O)c2ccccc2C3=O)c1	NR3A LBD binder 33
CC(NC(=O)c1ccccc1NS(C)(=O)=O)c1ccccc1 (configuration not stated)	NR3A LBD binder 19.7
CCC1CCc2c(sc(NC(=O)C3c4ccccc4Oc4ccccc43)c2C(N)=O)C1 (configuration not stated)	NR3A LBD binder 17
Nc1ccc(-c2cc(-c3ccc(N)cc3)nc(-c3ccccc3)n2)cc1	NR3A LBD binder 25
CCN(CC)C(=O)CC[C@H]1CC[C@]2(CCCN(Cc3cccs3)C2)O1	none (no result: NR3A LBD binder, UBC13 polyUb, SUMO HTRF inh)
COc1ccc(NC(=O)Nc2ccccc2F)cc1Cl	NR3A LBD binder 20
